Source: PubChem BioAssay (EPA / NIEHS)
Active and inactive are the calls of the source. How the source made its calls: active means hit-call score of the fitted dose curve at least 0.9, where 1 is the maximum; inactive means score below 0.9.

Tests used:
[1] = read-out: Vascular endothelial growth factor receptor 2 (Homo sapiens) (UniProt P35968); assay: BSK_4H_VEGFRII: BioMAP Diversity Plus: 4H Assay for Vascular endothelial growth factor receptor 2 (VEGFR2) Biomarker Activity (AID 2283031); settings: primary human endothelial cells (HUVEC); actives raise or lower the signal;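 on AC50: cell-surface VEGFR2 protein level quantified by ELISA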
In short: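 Measured by ELISA after 24 h of compound treatment: VEGFR2 on primary human umbilical vein endothelial cells, fitted in both directions relative to DMSO. Parallel cultures received SRB staining (560 nm) for overt cytotoxicity.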

[2] = read-out: Human Leukocyte Antigen - DR isotype (HLADR), HLA-DRA (gene 3122); assay: BSK_BE3C_HLADR: BioMAP Diversity Plus: BE3C Assay for Human Leukocyte Antigen - DR isotype (HLADR) Biomarker Activity (AID 2283032); settings: primary human bronchial epithelial cells; actives raise or lower the signal
In short: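 Signal came from an ELISA for HLA-DR in human bronchial epithelial primary cells harvested 24 h after treatment; gain- and loss-of-signal fitting used DMSO controls as reference.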

[3] = read-out: Vascular cell adhesion molecule 1 (VCAM1), VCAM1 (gene 7412); assay: BSK_4H_VCAM1: BioMAP Diversity Plus: 4H Assay for Vascular cell adhesion molecule 1 (VCAM1) Biomarker Activity (AID 2283033); settings: primary human endothelial cells (HUVEC); actives raise or lower the signal
In short: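 Endpoint derived from bidirectional fitting against DMSO controls of VCAM-1 ELISA signal in umbilical vein endothelial cells sampled at 24 h following treatment.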

[4] = read-out: Interferon-gamma inducible Protein 10 (IP10), CXCL10 (gene 3627); assay: BSK_BE3C_IP10: BioMAP Diversity Plus: BE3C Assay for Interferon-gamma inducible Protein 10 (IP10) Biomarker Activity (AID 2283034); settings: primary human bronchial epithelial cells; actives raise or lower the signal
In short: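 Using primary human bronchial epithelial cultures, the assay captures IP-10 by ELISA one day (24 h) after exposure. Parallel SRB staining of total protein flags overt cytotoxicity. Fits run bidirectionally relative to DMSO.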

[5] = read-out: Monokine induced gamma interferon (MIG), CXCL9 (gene 4283); assay: BSK_BE3C_MIG: BioMAP Diversity Plus: BE3C Assay for Monokine induced gamma interferon (MIG) Biomarker Activity (AID 2283035); settings: primary human bronchial epithelial cells; actives raise or lower the signal
In short: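 ELISA read-out of MIG in human lung bronchial epithelial primary cultures, 24 h post-dosing. Bidirectional curve fit vs DMSO baseline.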

[6] = read-out: Transforming growth factor beta 1 (TGFb1), TGFB1 (gene 7040); assay: BSK_BE3C_TGFb1: BioMAP Diversity Plus: BE3C Assay for Transforming growth factor beta 1 (TGFb1) Biomarker Activity (AID 2283036); settings: primary human bronchial epithelial cells; actives raise or lower the signal
In short: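 In this human primary bronchial epithelial system, an ELISA quantified TGF-b1 one day after dosing. Endpoint changes in either direction were fitted relative to DMSO.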

[7] = read-out: Plasminogen activator inhibitor-1 (PAI1), SERPINE1 (gene 5054); assay: BSK_BE3C_PAI1: BioMAP Diversity Plus: BE3C Assay for Plasminogen activator inhibitor-1 (PAI1) Biomarker Activity (AID 2283037); settings: primary human bronchial epithelial cells; actives raise or lower the signal
In short: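 PAI-1 biomarker levels in treated human bronchial epithelial cells are determined by ELISA at 24 h. Both increases and decreases relative to DMSO are fitted.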

[8] = read-out: urokinase plasminogen activator (uPA), PLAU (gene 5328); assay: BSK_BE3C_uPA: BioMAP Diversity Plus: BE3C Assay for urokinase plasminogen activator (uPA) Biomarker Activity (AID 2283038); settings: primary human bronchial epithelial cells; actives raise or lower the signal
In short: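 ELISA for uPA on human primary bronchial epithelial cultures 24 h post-treatment, gain or loss against DMSO. Parallel SRB staining (0.1% after 10% TCA fixation, 560 nm) assessed overt cytotoxicity.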

[9] = read-out: Urokinase-type plasminogen activator receptor (uPAR), PLAUR (gene 5329); assay: BSK_BE3C_uPAR: BioMAP Diversity Plus: BE3C Assay for Urokinase-type plasminogen activator receptor (uPAR) Biomarker Activity (AID 2283039); settings: primary human bronchial epithelial cells; actives raise or lower the signal
In short: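 A uPAR ELISA serves as the readout, taken 24 h after treating primary human bronchial epithelial cells. Responses in either direction are fitted against DMSO, which defines baseline activity.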

[10] = read-out: Interleukin-6 (IL6), IL6 (gene 3569); assay: BSK_CASM3C_IL6: BioMAP Diversity Plus: CASM3C Assay for Interleukin-6 (IL6) Biomarker Activity for (AID 2283040); settings: primary human coronary artery smooth muscle cells; actives raise or lower the signal
[11] = read-out: Tissue plasminogen activator (tPA), PLAT (gene 5327); assay: BSK_BE3C_tPA: BioMAP Diversity Plus: BE3C Assay for Tissue plasminogen activator (tPA) Biomarker Activity (AID 2283041); settings: primary human bronchial epithelial cells; actives raise or lower the signal
In short: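 Bidirectional curve fitting relative to DMSO defined activity, with tPA detected by ELISA in chemically treated human bronchial epithelial primary cells at 24 hours.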

[12] = read-out: Interleukin-8 (IL8), CXCL8 (gene 3576); assay: BSK_CASM3C_IL8: BioMAP Diversity Plus: CASM3C Assay for Interleukin-8 (IL8) Biomarker Activity (AID 2283042); settings: primary human coronary artery smooth muscle cells; actives raise or lower the signal;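 further: IL-8 protein level quantified by ELISA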
[13] = read-out: Human Leukocyte Antigen - DR isotype (HLADR), HLA-DRA (gene 3122); assay: BSK_CASM3C_HLADR: BioMAP Diversity Plus: CASM3C Assay for Human Leukocyte Antigen - DR isotype (HLADR) Biomarker Activity (AID 2283043); settings: primary human coronary artery smooth muscle cells; actives raise or lower the signal;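 further: cell-surface HLA-DR protein level quantified by ELISA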
[14] = read-out: Macrophage colony-stimulating factor (MCSF), CSF1 (gene 1435); assay: BSK_CASM3C_MCSF: BioMAP Diversity Plus: CASM3C Assay for Macrophage colony-stimulating factor (MCSF) Biomarker Activity (AID 2283044); settings: primary human coronary artery smooth muscle cells; actives raise or lower the signal;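 further: M-CSF protein amount quantified by ELISA after 24 h exposure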
[15] = read-out: Low-density lipoprotein receptor (LDLR), LDLR (gene 3949); assay: BSK_CASM3C_LDLR: BioMAP Diversity Plus: CASM3C Assay for Low-density lipoprotein receptor (LDLR) Biomarker Activity (AID 2283045); settings: primary human coronary artery smooth muscle cells; actives raise or lower the signal;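 further: LDLR protein level on the cell surface quantified by ELISA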
[16] = read-out: Monocyte Chemoattractant Protein-1 (MCP1), CCL2 (gene 6347); assay: BSK_CASM3C_MCP1: BioMAP Diversity Plus: CASM3C Assay for Monocyte Chemoattractant Protein-1 (MCP1) Biomarker Activity (AID 2283046); settings: primary human coronary artery smooth muscle cells; actives raise or lower the signal;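 further: MCP-1 level quantified by ELISA 24 h after dosing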
[17] = BSK_CASM3C_Proliferation: Cell Proliferation Assessment in the BioMAP Diversity Plus: CASM3C Assay (AID 2283047); settings: primary human coronary artery smooth muscle cells;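 further: sulforhodamine B total protein stain as relative cell number at 560 nm; sub-confluent cells exposed 48 h before staining; fitted both ways against DMSO so gain or loss of cell number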
[18] = read-out: Monokine induced gamma interferon (MIG), CXCL9 (gene 4283); assay: BSK_CASM3C_MIG: BioMAP Diversity Plus: CASM3C Assay for Monokine induced gamma interferon (MIG) Biomarker Activity (AID 2283048); settings: primary human coronary artery smooth muscle cells; actives raise or lower the signal;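 further: MIG protein level measured by ELISA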
[19] = read-out: serum amyloid A (SAA), SAA1 (gene 6288); assay: BSK_CASM3C_SAA: BioMAP Diversity Plus: CASM3C Assay for serum amyloid A (SAA) Biomarker Activity (AID 2283049); settings: primary human coronary artery smooth muscle cells; actives raise or lower the signal;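 further: SAA protein level quantified by ELISA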
[20] = BSK_CASM3C_SRB: Viability Assessment in the BioMAP Diversity Plus: CASM3C Assay (AID 2283050); settings: primary human coronary artery smooth muscle cells

Measured: AC50

COc1cc(C(=O)NC2CCN(C)CC2)ccc1Nc1ncc2c(n1)N(C1CCCC1)CC(F)(F)C(=O)N2C
active: [2] 21.9 µM | [3] 7.23 µM | [4] 35.5 µM | [5] 31.8 µM | [6] 18.5 µM | [7] 18.6 µM | [8] 12.6 µM | [9] 5.34 µM | [10] 8.51 µM | [11] 10.6 µM | [12] 19.2 µM | [13] 9.13 µM | [14] 18.6 µM | [15] 6.15 µM | [16] 25.1 µM | [17] 1.67 µM | [18] 20.8 µM | [19] 31.9 µM | [20] 27.5 µM
inactive: [1]

CC(C)(O)c1ccc(CNC(=O)c2cccnc2Oc2ccc3nonc3c2)cc1
active: [10] 20 µM | [19] 27.5 µM
inactive: all other assays above

Clc1cc(Cl)c2c(c1)N=C1CCCCCN1C2
inactive: all assays above

O=C1O[C@H]([C@@H](O)CO)C(O)=C1O
inactive: all assays above

CC(C)(C)c1csc(-c2cc3cc(OCc4ccccc4CC(=O)O)ccc3o2)n1
active: [1] 9.41 µM | [2] 6.97 µM | [3] 31.1 µM | [4] 6.96 µM | [5] 11.4 µM | [7] 5.03 µM | [8] 11.6 µM | [9] 12.2 µM | [11] 6.81 µM | [13] 29 µM | [14] 28.2 µM | [17] 34 µM | [20] 31 µM
inactive: [6] | [10] | [12] | [15] | [16] | [18] | [19]

O=c1ccc2ccccc2o1
active: [19] 0.148 µM
inactive: all other assays above

CCN(Cc1cccnc1)C(=O)c1cccc(Cl)c1[C@]1(C)C(=O)N(Cc2ccc(OC)cc2OC)c2ccc(Cl)cc21
active: [1] 6.81 µM | [4] 12.1 µM | [7] 3.79 µM | [8] 5.67 µM | [9] 6.94 µM | [10] 12.3 µM | [13] 29.8 µM | [15] 1.39 µM | [17] 12.6 µM
inactive: all other assays above

CCCCCCCCOC(=O)c1cc(O)c(O)c(O)c1
active: [2] 22 µM | [3] 6.26 µM | [4] 29.8 µM | [5] 34 µM | [6] 27.2 µM | [7] 32.8 µM | [8] 37.7 µM | [9] 36.5 µM | [10] 3.97 µM | [11] 24.9 µM | [12] 31.7 µM | [13] 31.9 µM | [14] 20 µM | [15] 29.2 µM | [16] 27.8 µM | [17] 16.1 µM | [18] 31 µM | [19] 20 µM | [20] 31.3 µM
inactive: [1]

Cc1ccc2oc(CN(Cc3ccccc3)C(=O)Nc3c(F)cc(F)cc3F)c(-c3ccc(Cl)cc3)c2c1
inactive: all assays above

Cc1cc(F)ccc1-c1cc(N2CC[C@@H](O)[C@H]2CO)ncc1N(C)C(=O)C(C)(C)c1cc(C(F)(F)F)cc(C(F)(F)F)c1
active: [1] 7.98 µM | [2] 12.8 µM | [3] 11.2 µM | [5] 13.9 µM | [6] 11.5 µM | [7] 13 µM | [8] 14.8 µM | [9] 14 µM | [10] 16.3 µM | [11] 9.81 µM | [12] 27.8 µM | [13] 26.5 µM | [14] 26.1 µM | [15] 24.4 µM | [16] 31 µM | [17] 28.3 µM | [18] 30.1 µM | [19] 31.7 µM | [20] 29.2 µM

CC/C(=C(/CC)c1ccc(O)cc1)c1ccc(O)cc1
active: [2] 23.4 µM | [3] 28.9 µM | [4] 17.1 µM | [5] 33 µM | [6] 6.47 µM | [7] 20 µM | [8] 33.6 µM | [9] 31.3 µM | [11] 14.3 µM | [12] 1.17 µM | [15] 8.57 µM | [16] 0.345 µM | [17] 20 µM | [19] 33.7 µM | [20] 29.9 µM
inactive: [1] | [10] | [13] | [14] | [18]
